In PubChem BioAssay AID624391 (National Center for Advancing Translational Sciences (NCATS), 2012):
Active and inactive are the calls of the source. The call rests on the fitted dose curve; in most records, active means well fitted curve in the direction sought with a large enough effect; inactive means no such curve, though single readings can be large or run the other way.

What follows are compounds tested against Pyruvate kinase PKM (Homo sapiens) (UniProt P14618) (assay: qHTS for Activators of Human Muscle Isoform 2 Pyruvate Kinase: Extended Characterization for Probe 2). Details: purified hPK-M2, Kinase-Glo ATP luminescence, 1 h.
Pyruvate kinase PKM (Homo sapiens), sequence (P14618 whole entry, looked up, canonical isoform): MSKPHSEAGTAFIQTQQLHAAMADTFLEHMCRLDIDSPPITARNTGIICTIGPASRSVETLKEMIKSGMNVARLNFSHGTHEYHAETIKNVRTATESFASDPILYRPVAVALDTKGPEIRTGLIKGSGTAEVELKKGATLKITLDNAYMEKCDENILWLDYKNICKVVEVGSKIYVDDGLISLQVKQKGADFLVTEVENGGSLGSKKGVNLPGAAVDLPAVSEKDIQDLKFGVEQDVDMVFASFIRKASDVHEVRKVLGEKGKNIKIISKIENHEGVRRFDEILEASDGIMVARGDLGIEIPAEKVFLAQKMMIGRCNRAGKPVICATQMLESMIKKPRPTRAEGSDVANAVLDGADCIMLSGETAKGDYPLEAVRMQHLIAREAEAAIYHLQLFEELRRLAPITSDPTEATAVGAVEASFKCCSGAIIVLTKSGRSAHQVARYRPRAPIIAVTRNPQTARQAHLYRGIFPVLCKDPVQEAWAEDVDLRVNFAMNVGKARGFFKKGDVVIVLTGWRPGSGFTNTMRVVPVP
Description: Human pyruvate kinase muscle 2 (hPK-M2) enzyme was supplied as a highly purified (>95% pure) preparation from Harvard Medical School and assayed for its ability to generate ATP from ADP using phosphoenolpyruvate (PEP) as a substrate. ATP generation was detected in a coupled reaction by luciferase-mediated luminescence, an ATP-dependent process. […] The enzyme was assayed at an intermediate level of activity to screen for both inhibitors and activators. NIH Chemical Genomics Center [NCGC] NIH Molecular Libraries Probe Centers Network [MLPCN] MLPCN Grant: MH085679 Assay Submitter (PI): Matthew G. Vander Heiden, Harvard Medical School
Three uL of substrate mix (at r.t.) in assay buffer (50 mM Imidazole pH7.2, 50 mM KCl, 7 mM MgCl2, 0.01% Tween 20, 0.05% BSA) was dispensed into white solid bottom 1,536 well microtiter plates so that the final concentrations of substrates in the assay were 0.1 mM ADP and 0.5 mM PEP. 23 nL of compound were delivered by a pin tool and 1 uL of enzyme mix (final concentration of 0.1 nM) in assay buffer (4 degree Celsius) was added. Plates were incubated at room temperature for 1 hour. Two uL of detection mix (Kinase-Glo, Promega; at 4 degree Celsius protected from light) was added and luminescence read by a ViewLux (Perkin Elmer) at 1 second exposure/plate. Data were normalized to the uninhibited (column 3) and AC100 inhibition (no enzyme in column 2). To monitor activation, the first column contained a titration of the activator, NCGC00031955-03 (16-point 1:2 dilutions in duplicate starting at 57 uM) and the first 16 rows of column 4 contained 57 uM of NCGC00031955-03.

Potency, active:
Cc1ccc(NS(=O)(=O)c2ccc3c(c2)CCC(=O)N3)cc1C 163 nM
O=S(=O)(c1ccc2c(c1)OCCO2)N1CCN(S(=O)(=O)c2c(F)cccc2F)CC1 81.9 nM
COc1cccc(Cn2ncc3c4sc(S(C)=O)cc4n(C)c3c2=O)c1 (stereo not drawn) 73 nM
